Each structure is given as a SMILES string. Measured potencies and affinities stand elsewhere. Activity calls are given as the source filed them.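 Rule for the calls: active = cell killing, meaning signal decrease, with fitted half-maximal dose at or below ten times the top valid tested dose; inconclusive = poor fit, or flat curve with 30 to 70% signal loss; inactive = the rest.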

A short description of this assay: HeLa cell cytotoxicity, dose response, cytotoxicity control for MITF activator project, CellTiter-Glo luminescence, cherry-pick samples (AID 540259). The conditions noted are these: HeLa viability, CellTiter-Glo ATP luminescence, 24 h; series mostly up to 35 µM. (In ATP-based viability assays light output follows the ATP content of the culture.)
On to `O=C(Cc1cccs1)NCc1ccc(Cl)cc1Cl`, for which the result was inactive. As for `COc1ccc(NC(=O)c2ccc3c(c2)OCO3)cc1Cl`, the entry is “inactive”; as for `Cc1ccc(NC(=O)N2CCc3ccccc3C2)cc1C`, “inactive”; as for `O=C(N/N=C/c1ccc(OC(=O)c2ccccc2Cl)cc1)c1ccccn1`, “inactive”. On to `CCc1cccc(NC(=O)c2sc3nc4n(c(=O)c3c2C)CCC4)c1`, for which the result was inactive. On to `CCc1c(C(=O)Nc2ccc(C)c(C)c2)[nH]c(C)c1C(C)=O`, for which the call was inactive.

Take `O=C(OCc1csc(-c2ccccc2)n1)c1ccc(O)cc1`: the compound was called inactive. As for `Cc1ccsc1C(=O)OCc1nnc(-c2ccccc2)o1`, the entry is “inactive”; as for `Cc1ccc(/C=N/Nc2ccc(Cl)nn2)cc1`, “inactive”.

With `COc1ccc(C(=O)CN2Cc3ccccc3C2=N)cc1`, the result was inactive. Under `Cc1nn(-c2ccccn2)c2c1-c1nc(N)ncc1CC2` stands “inactive”; under `CCC(C)NC(=O)c1cn(-c2cccc(C)n2)cn1` (configuration not stated), “inactive”. As for `O=C(N/N=C/c1ccc(Cl)cc1Cl)c1cccc(F)c1`, the compound was called inactive.

On to `O=C(CC(Nc1ccccc1)C(=O)O)c1ccccc1` (configuration not stated), for which the outcome was inactive. On to `CCCc1ccc(C(=O)NNc2ccccc2F)cc1`, for which the compound was called inactive.

With `NC(=O)c1ccc(-c2noc(-c3cccc(Cl)c3)n2)cc1`, the call was inactive.

Turning to `COC(=O)c1ccc(Nc2ncnc3sccc23)cc1`, the compound was called inactive.

Regarding `Cn1ccs/c1=N\C(=O)Nc1ccccc1`, the compound was classed as inactive. Under `CC(C)c1ccc(NC(=O)Cn2ncc3ccccc32)cc1` stands “inactive”; under `Fc1ccccc1Nc1nc2ccccc2o1`, “inactive”; under `CN(C)c1ccc(/C=C/c2cccc[n+]2[O-])cc1`, “inactive”. Under `CCCc1nc2ccc(NC(C)=O)cc2c(=O)n1Cc1ccc(Cl)cc1` stands “inactive”; under `COc1ccccc1NC(=O)Nc1nc2ccc(S(N)(=O)=O)cc2s1`, “inactive”; under `Cc1ccnc(NC(=O)C2CC(=O)N(Cc3ccccc3)C2)c1` (configuration not stated), “inactive”. As for `O=C(O)c1ccc(/C=C/c2ccc3cccc(O)c3n2)cc1`, the entry is “inactive”. `COC(=O)c1ccc(N=NN2CCCCC2)cc1`: the result was inactive. As for `CC(C)(C)c1ccc(C(=O)Nc2ccc(F)cc2)s1`, the entry is “inactive”; as for `CC(C)(C)C(=O)c1sc(Nc2ccccc2)nc1N`, “inactive”. Take `COC(=O)Cc1ccc(NC(=O)c2ccc(C)c(C)c2)cc1`: the compound was classed as inactive.

Consider `COc1ccc(-c2csc(N(C)C(=O)c3cccs3)n2)cc1`, for which the call was inactive. As for `CCN1CCN(c2ccc(NC(=O)c3cccc(F)c3)cc2Cl)CC1`, the call was inactive. In the case of `O=C(Nc1ccccc1)N1CCC(c2ccccc2)C1` (configuration not stated), the result was inactive. Under `Cc1nc(SCc2ccccc2)nc2c1CCC2` stands “inactive”. As for `Cc1ccc(S(=O)(=O)Nc2cccc(-c3ccc(N4CCCCCC4)nn3)c2)cc1`, the entry is “inactive”; as for `Cc1ccn2cc(-c3cccc(NS(C)(=O)=O)c3)nc2c1`, “inactive”; as for `O=C(Nc1ccc(F)cc1Cl)c1ccc2c(=O)n3c(nc2c1)CCC3`, “inactive”. With `O=C(Nc1ccc2oc(-c3ccccc3)nc2c1)c1cccnc1`, the compound was classed as inactive.

Values taken from PubChem BioAssay AID540259 (Broad Institute, 2011).
